G9a inh = inhibitors of human histone lysine methyltransferase G9a; 350,000 tested, 8.8% active; Potency, µM (titrated, usually from 102 µM), for the others: at the top dose activity, negative = inhibition, most hits filed as inhibitors; AID 504332; G9a H3K9 monomethylation, AlphaScreen, 2 h; Q96KQ7; note: % is set by controls: 0 for no effect and ±100 for the full control effect; nearly all actives have a fitted effect of over 75% in size
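G9a (20 nM) was preincubated 15 min with compound, then reacted 2 h at room temperature with 500 nM biotin-H3K9 peptide and 20 µM SAM. Monomethyl-H3K9 detected by AlphaScreen using anti-H3K9me1 antibody.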
JMJD2A Tudor = JMJD2A Tudor domain (human) inhibition; AlphaScreen JMJD2A-Tudor / H3K4me3 peptide binding; AID 504339; 390,000 tested, 4.4% active; O75164; Potency, µM (doses to about 114 µM), inactives show top-dose activity change, negative = inhibition, hits mostly inhibitors; note: % is set by controls: 0 for no effect and ±100 for the full control effect; nearly all actives have a fitted effect of over 50% in size
GLS inh = blocks human kidney-isoform glutaminase activity. O94925. GLS enzymatic activity, qHTS titration. Potency, µM (doses to about 45.5 µM), for inactives: at the highest dose activity change, negative = inhibition, actives largely listed as inhibitors. 410,000 tested, 0.21% active. AID 624170; note: % is set by controls: 0 for no effect and ±100 for the full control effect
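Compounds were pin-transferred onto hKGA, after which L-glutamine (1 mM solution) and a detection mix of glutamate oxidase, HRP and Amplex Red were added. Initial and 30 min RT fluorescence reads were collected.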
BAZ2B inh = inhibitors of human BAZ2B bromodomain; Q9UIF8; AlphaScreen BAZ2B-H3K14Ac peptide displacement; Potency, µM (doses to about 114 µM), for the others: top-dose activity change, negative = inhibition, usual class: inhibitors; 360,000 tested, 4.4% active; note: % is set by controls: 0 for no effect and ±100 for the full control effect; nearly all actives have a fitted effect of over 60% in size
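BAZ2B 50 nM plus b-H3(5-23)K14Ac 50 nM, PBS pH 7.4/0.01% Tween-20, 30 min RT; compound added (max 110 uM), 30 min RT; streptavidin donor/Ni-chelate acceptor beads 10 ug/mL final, 20 min dark; AlphaScreen read.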
L3MBTL1 block = blocks human L3MBTL1; Q9Y468; AlphaScreen L3MBTL1–H3K9me1 peptide binding; Potency, µM (titrated, usually from 57.1 µM), without a hit: at the highest dose activity, negative = inhibition, actives largely listed as inhibitors; 230,000 tested, 0.66% active; AID 485360; note: % is set by controls: 0 for no effect and ±100 for the full control effect; nearly all actives have a fitted effect of over 60% in size
Target sequence (Q9Y468 whole entry, looked up): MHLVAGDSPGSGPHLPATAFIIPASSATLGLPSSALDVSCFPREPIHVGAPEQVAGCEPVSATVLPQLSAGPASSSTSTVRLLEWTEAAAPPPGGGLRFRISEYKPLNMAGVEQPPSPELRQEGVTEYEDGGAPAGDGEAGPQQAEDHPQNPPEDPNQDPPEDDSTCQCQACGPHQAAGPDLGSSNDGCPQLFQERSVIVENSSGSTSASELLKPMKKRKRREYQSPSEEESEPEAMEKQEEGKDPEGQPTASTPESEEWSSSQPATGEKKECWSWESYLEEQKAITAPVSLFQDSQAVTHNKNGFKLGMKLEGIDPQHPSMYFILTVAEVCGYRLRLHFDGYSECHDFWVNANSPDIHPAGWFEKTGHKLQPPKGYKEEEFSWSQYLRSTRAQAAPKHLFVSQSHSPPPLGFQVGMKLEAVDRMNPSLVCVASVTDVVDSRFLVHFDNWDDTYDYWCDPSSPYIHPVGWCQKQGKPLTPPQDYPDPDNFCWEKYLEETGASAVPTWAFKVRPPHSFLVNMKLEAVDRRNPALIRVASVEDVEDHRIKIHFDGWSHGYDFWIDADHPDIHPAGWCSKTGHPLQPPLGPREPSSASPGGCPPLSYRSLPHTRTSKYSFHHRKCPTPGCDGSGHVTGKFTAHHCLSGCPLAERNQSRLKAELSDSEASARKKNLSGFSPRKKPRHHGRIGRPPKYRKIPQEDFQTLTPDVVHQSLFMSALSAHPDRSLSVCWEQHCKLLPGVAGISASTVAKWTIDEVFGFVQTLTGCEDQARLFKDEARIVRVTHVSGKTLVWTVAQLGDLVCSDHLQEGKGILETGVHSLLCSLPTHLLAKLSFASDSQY
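AlphaScreen assay: L3MBTL1 (50 nM final) was preincubated 30 min at room temperature with biotinylated H3(1-15)K9me1 peptide (75 nM final), then 30 min with library compounds; streptavidin donor and nickel chelate acceptor beads (10 ug/mL final) added, 30 min dark.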
HP1b binding inh = blocks HP1-beta chromodomain binding to methylated histone tails; AlphaScreen HP1-beta / biotin-H3K9me3 peptide binding; Potency, µM (doses to about 114 µM), without a hit: at the highest dose activity change, negative = inhibition, hits mostly inhibitors; 390,000 tested, 0.56% active; note: nearly all actives have a fitted effect of over 70% in size
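AlphaScreen: HP1-beta (50 nM) preformed 30 min with biotin-H3(1-18)K9me3 peptide (50 nM) in PBS pH 7.4, 0.01% Tween-20. Compound added for 30 min at RT, then streptavidin donor/nickel chelate acceptor beads (10 ug/mL) for 30 min.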
An asterisk follows results filed as active; u = inconclusive; x = not tested or not shown; ! = not active in a repeat; [ ] = another dose, or the depositor's remark. A selection: hits, their analogues and other compounds. The true share with any hit is near 10%. Calls come from the whole dose curve; as a rule, active = well fitted curve in the direction sought with a large enough effect; inconclusive = small, poorly fitted or top-dose-only effect, or another doubt; inactive = no such curve, though single readings can be large; an effect the other way counts as inactive or inconclusive. Potency is the fitted concentration of half-maximal effect.

SMILES | G9a inh | JMJD2A Tudor | GLS inh | BAZ2B inh | L3MBTL1 block | HP1b binding inh
CCCCCCCCCOc1ccc2[nH]cc(CCN)c2c1 | 16µM*! | x | x | 35µM* | x | x
NCCCN1CCN(c2ccccc2)CC1 | x | u | 0% | 20% | -8% | -27%
CN(CCc1ccccn1)Cc1ccc(Cl)cc1 | 10µM* | 6.3µM* | 6% | 45µM* | x | u
N#Cc1ccc(CN2CCC3(CC2)CCN(C(=O)Oc2ccccc2)CC3)cc1 | 2%[12.7 µM] | x | x | x | x | x
O=C1C2CCCN2C(c2cccnc2)N1c1nccs1 (stereo not drawn) | 13µM* | u | 3% | -35% | 4% | 18%
CC1CCN(S(=O)(=O)c2ccc(NN=C(C#N)C#N)cc2)CC1 | u | x | x | 45µM* | x | x
CC(OC(=O)COc1ccc(Nc2ccccc2)cc1)C(=O)N(C)c1ccccc1 (stereo not drawn) | 40µM* | 35µM* | u | 22µM* | u | u
C[C@H]1CC[C@@]2(NC1)O[C@@H]1C[C@H]3[C@@H]4CC[C@@H]5C[C@@H](O)CC[C@@]5(C)[C@@H]4CC[C@]3(C)[C@@H]1[C@@H]2C | 4%[21.5 µM] | x | x | x | x | x
CCOC(=O)c1c(C)n(Cc2ccco2)c2ccc(OC)cc12 | 9% | -12% | 5% | 19% | 4% | 19%
Cc1c(O)c(=O)ccn1C | 1.6µM*! | 16µM* | 26% | 45µM* | 4% | 46%
O=C1NC(=O)C2(Cc3ccccc3N3CCOCC32)C(=O)N1c1ccccc1 (stereo not drawn) | -4% | -14% | 42% | 0% | x | 13%
CCCC12CN3CCN(C1)CC(CCC)(C3)C2=O | 11% | -9% | 2% | 0% | -2% | 8%
NC1CCc2cc(O)c(O)cc2C1 (stereo not drawn) | 1.5µM* | 11µM* | u | -4% | 0% | u
O=C1OC(c2ccc(O)c(S(=O)(=O)O)c2)(c2ccc(O)c(S(=O)(=O)O)c2)c2c(Br)c(Br)c(Br)c(Br)c21 | -2%[59 µM] | x | 49% | x | x | x
CN1c2cc(O)c(N=NC(N)=O)cc2CC1S(=O)(=O)O (stereo not drawn) | u | x | -15% | x | x | x
O=[N+]([O-])c1ccc(-c2ccccc2)c([As](=O)(O)O)c1 | 13µM* | -19% | -5% | u | 4% | 51%
S=C1Nc2ccccc2Sc2ccccc21 | 10µM* | -16% | -1% | u | -13% | u
O=C(CCS(=O)(=O)c1ccccc1)Nc1nnc(-c2ccco2)o1 | 32µM* | 25µM* | -1% | 50µM* | x | 23%
c1cnc(N2CC3(CCNCC3)C2)nc1 | 4%[12.7 µM] | x | x | x | x | x
Cc1ccc(-c2nc3ccccc3c(=O)n2-c2ccccn2)cc1 | 21%[59 µM] | 6% | -4% | -3% | 10% | 25%
COc1ccc(C(=O)CC2(CC(=O)c3ccc(OC)cc3)C(=O)N(C)C(=O)N(C)C2=O)cc1 | 40µM* | -4% | 1% | 1% | x | 37%
Cn1c(=O)oc2cc(S(=O)(=O)N3CCCC(C(=O)N4CCN(c5ccc(Cl)cc5)CC4)C3)ccc21 (stereo not drawn) | 2%[59 µM] | -12% | 7% | -3% | x | 42%
O=[N+]([O-])c1cccc(CN2CCN(Cc3ccc(Cl)cc3)CC2)c1 | 3.5µM* | 0.79µM* | 1% | 20µM* | -20% | u
COc1ccc(N2CCN(CCCNC(=O)c3cnn(-c4ccc(F)cc4)c3-n3cccc3)CC2)cc1 | 13µM* | 45µM* | 15% | u | x | -11%
CC1CCc2cc(F)cc3c(=O)c(C(=O)O)cn1c23 (stereo not drawn) | 8.9µM* | u | -3% | 56µM* | 6% | -2%
SMILES | G9a inh | JMJD2A Tudor | GLS inh | BAZ2B inh | L3MBTL1 block | HP1b binding inh
COc1ccc(CNCCc2c[nH]c3ccccc23)c(OC)c1OC | u | -27% | -4% | -37% | -7% | 18%
NNC(=O)c1ccc(Cl)cc1 | -15%[59 µM] | -2% | 18% | -26% | u | 40%
c1ccc(CN2CCC3(CCNCC3)CC2)cc1 | -28%[12.7 µM] | x | x | x | x | x
CC(=O)O[C@H]1C[C@@H](O[C@@H]2[C@H](C)O[C@H](O[C@@H]3[C@H](C)O[C@H](O[C@@H]4CC[C@@]5(C)[C@@H](CC[C@]6(C)[C@]5(C)C[C@H](O)[C@]5(C)[C@@H](C7=CC(=O)OC7)CC[C@@]56O)C4)C[C@@H]3O)C[C@@H]2O)O[C@@H](C)[C@H]1O[C@H]1O[C@@H](CO)[C@@H](O)[C@@H](O)[C@@H]1O | 18%[21.5 µM] | x | x | x | x | x
CCn1c(C)cc(/C=C2\C(=O)NC(=O)N(c3ccccc3C)C2=O)c1C | u | -3% | 0% | -34% | -14% | 31%
OCCN(Cc1ccccc1)Cc1cccc(F)c1 | 7.1µM* | 7.1µM* | 7% | 45µM* | -4%[11.4 µM] | u
COc1cc(CC(C)N)cc2c1OCO2 (stereo not drawn) | x | x | 2%[99.4 µM] | x | x | x
O=C(O)CSCC(=O)N(Cc1ccccc1)c1nc(-c2ccccc2)c(-c2ccccc2)s1 | u | 56µM* | 10% | 50µM* | x | -22%
CCn1c(-c2nn(-c3ccccc3)ccc2=O)n[nH]c1=S | -126%[59 µM] | u | -2% | u | 10% | 41%
Cc1oc(-c2cccc(Cl)c2)nc1CN1CCC(C(=O)NCCCN2CCN(c3cccc(Cl)c3)CC2)CC1 | u | 32µM* | 0% | 28µM* | x | -8%
O=c1[nH]c(O)c(/C=C2/C=CC(c3cc(Cl)ccc3Cl)=N2)c(=O)[nH]1 | 50µM* | u | 0% | u | x | 28%
COc1ccc(CCN)cc1 | 32%[59 µM] | x | x | x | x | x
C[C@H]1[C@@H]2Cc3ccc(O)cc3[C@]1(C)CCN2C | x | x | 54%[231 µM] | x | x | x
O=C(N/N=C/c1c(O)n(-c2ccccc2)c(=S)[nH]c1=O)c1ccccc1 | 5% | 45µM* | 9% | 45µM* | x | 32%
O=c1cc(-c2ccc(O)c(O)c2)oc2c(C3O[C@H](CO)[C@@H](O)[C@H](O)[C@H]3O)c(O)cc(O)c12 (stereo partly drawn) | 79µM* | u | -8% | u | 10µM* | 4%
CCCCCP(=O)(O)c1ccccc1 | -1%[59 µM] | -13% | 5% | x | 3% | 20%
O=[N+]([O-])c1cc([As](=O)(O)O)ccc1O | -3%[12.7 µM] | 89µM* | u | -4% | u | 26%
Cc1cccc(OCC(=O)N2CCN(Cc3cccnc3)CC2)c1 | 0% | 2.8µM* | 7% | u | 2% | u
Cc1ccc(/C=C2\C(=O)NC(=S)N(c3cccc(F)c3)C2=O)o1 | 1.8µM* | 45µM* | u | 50µM* | u | u
COc1cccc(-c2nc3c(C#N)c[nH]n3c2NC2CCCCC2)c1OC | -8%[59 µM] | -10% | u | 4% | x | 15%
CCCCC(=O)N/N=C/c1c(O)n(CCc2ccccc2)c(=O)[nH]c1=O | 7%[12.7 µM] | 79µM* | 0% | u | -23% | 14%
